# Reference: PubChem BioAssay AID2284125 (EPA ToxCast)
# Activity calls are given as the source filed them. The calls were made as follows: active = hit-call score of the fitted dose curve at least 0.9, where 1 is the maximum; inactive = score below 0.9.
# Target: Beta-2 adrenergic receptor (Homo sapiens) (UniProt P07550)
# Assay: ERF_FR_GPCR_hADRB2: Eurofins (ERF) G Protein-Coupled Receptor (GPCR) Radioligand Binding LeadHunter Assay for human Adrenoceptor Receptor beta2 Antagonism, conducted at France lab site
# Experimental: ERF_FR_GPCR_hADRB2 is a biochemical, single-readout assay that uses extracted gene-proteins in a cell-free assay. Measurements were taken 2 hour after chemical dosing in a 96-well plate. See beta2 Human Adrenoceptor GPCR Binding (Antagonist Radioligand) Assay, Cerep.ERF_FR_GPCR_hADRB2 is an assay component calculated from the ERF_FR_GPCR_hADRB2 assay. It is designed to measure radioligand binding using a type of binding reporter as detected by scintillation counting with radiometry technology.Data from the assay component ERF_FR_GPCR_hADRB2 was analyzed at the assay endpoint, ERF_FR_GPCR_hADRB2, in the positive analysis fitting direction relative to DMSO as the negative control and baseline of activity. Using a type of binding reporter, loss-of-signal activity can be used to understand changes in binding as they relate to gene ADRB2. To generalize the intended target to other relatable targets, this assay endpoint is annotated to the gpcr intended target family, where the subfamily is adrenoceptor.
# Human cells are incubated for 60 minutes in room temprature, using [3H](-)CGP 12177 ligand at 0.3 Kd (nM) with ICI 118551 control inhibitor.Test Sample Requirements: Minimum for 1) Screen: 60 ul of 10 mM stock -OR- 1 mg (pre-weighed) for […] uM final testing. 2) Dose Response: 90 ul of 10 mM stock -OR- 1 mg (pre-weighed) for a top concentration at 10 uM.
# Chain of Beta-2 adrenergic receptor (Homo sapiens) (P07550 whole entry, looked up): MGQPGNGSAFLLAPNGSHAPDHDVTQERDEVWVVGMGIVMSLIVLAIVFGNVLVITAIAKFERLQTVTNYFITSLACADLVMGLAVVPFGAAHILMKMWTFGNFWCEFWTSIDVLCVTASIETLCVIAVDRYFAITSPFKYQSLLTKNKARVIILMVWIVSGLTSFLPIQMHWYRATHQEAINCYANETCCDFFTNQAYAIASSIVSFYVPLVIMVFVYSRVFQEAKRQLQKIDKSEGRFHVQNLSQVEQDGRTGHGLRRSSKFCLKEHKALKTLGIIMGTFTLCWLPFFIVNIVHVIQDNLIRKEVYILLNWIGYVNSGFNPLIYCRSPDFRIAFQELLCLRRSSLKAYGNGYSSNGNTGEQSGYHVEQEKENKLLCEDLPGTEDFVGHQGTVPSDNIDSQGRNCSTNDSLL
SMILES,outcome,AC50
COc1cc(CCC(=O)CC(=O)CCc2ccc(O)c(OC)c2)ccc1O,inactive,
O=C(/C=C/c1ccc(O)cc1)CC(=O)/C=C/c1ccc(O)cc1,,3.68 µM (active)
